Results reported in PubChem BioAssay AID651957 (The Scripps Research Institute Molecular Screening Center, 2012).
Screen size: about 370,000 compounds; about 620 (0.17%) were called active. The sample holds actives, similar compounds and a random draw of the others, so the mix is not that of the screen.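 The calls were made as follows: active = inhibition above the mean inhibition of all tested compounds plus 3 SD, set per campaign (cut at about 52% in these data); inactive = the rest.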

biological target: Nuclear receptor coactivator 2 (Homo sapiens) (UniProt Q15596); test: inhibition of GAL4-SRC2 driven luciferase reporter, primary screen, SRC2 inhibitor project, cell-based, luminescence (AID 651957); conditions: HEK293 GAL4-SRC2 luciferase reporter, at 9 µM, stronger effect = higher value;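 also: 0% = DMSO treated cells and 100% = cells given Gossypol at 36 µM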
Sequence (Q15596 whole entry, looked up, the tested form may be a part): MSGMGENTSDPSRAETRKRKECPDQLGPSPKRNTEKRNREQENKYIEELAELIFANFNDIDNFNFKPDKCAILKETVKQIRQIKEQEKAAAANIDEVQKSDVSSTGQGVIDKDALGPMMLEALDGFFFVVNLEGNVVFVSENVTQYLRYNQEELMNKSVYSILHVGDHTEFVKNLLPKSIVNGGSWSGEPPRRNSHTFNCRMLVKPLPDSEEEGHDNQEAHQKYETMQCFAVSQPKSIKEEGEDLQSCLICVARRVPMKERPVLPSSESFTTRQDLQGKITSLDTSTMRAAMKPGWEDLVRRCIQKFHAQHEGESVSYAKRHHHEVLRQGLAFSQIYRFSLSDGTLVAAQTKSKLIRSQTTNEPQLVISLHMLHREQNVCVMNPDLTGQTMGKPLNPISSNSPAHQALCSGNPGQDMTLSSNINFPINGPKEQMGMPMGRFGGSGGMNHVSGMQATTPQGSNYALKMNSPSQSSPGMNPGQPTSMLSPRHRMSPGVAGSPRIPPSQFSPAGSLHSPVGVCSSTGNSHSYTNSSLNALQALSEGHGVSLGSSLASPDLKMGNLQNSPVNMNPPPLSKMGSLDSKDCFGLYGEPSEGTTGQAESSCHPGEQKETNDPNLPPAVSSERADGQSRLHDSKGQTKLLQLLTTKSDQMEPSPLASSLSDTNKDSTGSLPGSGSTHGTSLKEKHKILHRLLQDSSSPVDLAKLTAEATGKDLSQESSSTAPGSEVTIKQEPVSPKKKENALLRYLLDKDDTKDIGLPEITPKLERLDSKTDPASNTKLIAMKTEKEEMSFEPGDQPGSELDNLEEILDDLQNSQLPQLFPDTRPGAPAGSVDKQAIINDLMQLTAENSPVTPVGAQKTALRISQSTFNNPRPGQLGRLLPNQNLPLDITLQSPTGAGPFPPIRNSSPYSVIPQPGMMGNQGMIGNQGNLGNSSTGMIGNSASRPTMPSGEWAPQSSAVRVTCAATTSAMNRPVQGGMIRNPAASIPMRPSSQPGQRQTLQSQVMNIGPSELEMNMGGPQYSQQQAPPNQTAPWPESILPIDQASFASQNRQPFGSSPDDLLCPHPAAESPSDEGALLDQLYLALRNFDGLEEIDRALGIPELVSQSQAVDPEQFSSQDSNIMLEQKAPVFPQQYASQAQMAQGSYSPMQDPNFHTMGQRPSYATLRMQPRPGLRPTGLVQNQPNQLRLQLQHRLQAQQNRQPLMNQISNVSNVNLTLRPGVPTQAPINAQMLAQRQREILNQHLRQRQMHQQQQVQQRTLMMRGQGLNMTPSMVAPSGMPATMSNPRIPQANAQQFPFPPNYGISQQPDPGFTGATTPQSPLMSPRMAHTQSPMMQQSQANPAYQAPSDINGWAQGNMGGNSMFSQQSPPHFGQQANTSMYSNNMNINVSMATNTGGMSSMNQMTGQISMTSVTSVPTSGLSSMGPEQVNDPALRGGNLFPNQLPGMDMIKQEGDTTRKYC

inhibition, active:
COc1ccc(Nc2ncnc3ccc(Br)cc23)c(OC)c1 86.6%, CCOc1cc(/C=C(/C#N)c2ccc(Cl)cc2)cc(Cl)c1OCC(=O)O 56.9%, CC(=O)Nc1ccc(S(=O)(=O)Nc2ccc(N3CCCCC3)cc2)cc1 63.2%, CC(C)(C)c1ccc(Oc2ccc(N)cc2)cc1 92%, CCOc1ccc(NC(=S)NC(=O)/C=C/c2ccc(OC)cc2)c([N+](=O)[O-])c1 95.6%, COc1ccc(OC)c(NC(=O)c2cc(-c3cc(F)ccc3OCC3CCCO3)n[nH]2)c1 (stereo not given) 75.3%, O=C(OC12CC3CC(CC(C3)C1)C2)c1ccc(NCc2cc(O)ccc2O)cc1 84.2%, COc1ccc(C(=O)Nc2ccccc2C(=O)N/N=C/c2ccc(O)c(OC)c2)cc1 55%, C=CCOc1ccc(/C=C2\SC(=S)N(CCC(=O)O)C2=O)cc1 85.7%, O=c1oc2ccccc2cc1-c1cn(-c2ccccc2)c(=S)[nH]1 80.4%, Cc1ccc2nc(-c3ccc(Br)cc3)cn2c1 60.3%, O=C(CN1C(=O)c2ccccc2S1(=O)=O)N1CCc2ccccc21 73.3%, Cc1cccc(CS(=O)(=O)c2ncc(Cl)c(C(=O)Nc3ccc(F)cc3)n2)c1 62.1%, C[C@H]1CCC/C=C/C(=O)c2c(O)cc(O)cc2CC(=O)O1 64.6%, Cc1ccsc1C(=O)OCC(=O)c1cc(C)n(CC2CCCO2)c1C (stereo not given) 73.2%, O=C(Nc1ccccc1Cl)/C(Cl)=C(\Cl)S(=O)c1ccccc1 (stereo not given) 85.5%, C=CCn1c(C)cc(C2=NNC(=NCC)SC2)c1C 84.4%

inhibition, inactive:
COCCCNC(=O)C[C@H]1C[C@@]2(C(=O)OC)C(=C[C@H](C(C)(C)C)O[C@@H]2C)N(Cc2ccc(Cl)cc2Cl)C1=O 16.8%, COc1c(C=O)c(CCN(C)C(=O)c2ccc(F)cc2)cc2c1OCO2 0.41%, CCOC(=O)[C@]12CCCCC/C=C\1N(Cc1ccc(OC)cc1)C(=O)[C@H]2CC(=O)NCc1ccc(C)o1 -22.3%, CN1CCCCC(NC(=O)C(C)(C)C)C1=O (stereo not given) -8.4%, CN(C)[C@H]1CCN(c2cccc3c2S(=O)(=O)N2CC[C@H](C2)O3)C1 -9.6%, COCCn1c(C)cc(C(=O)COC(=O)CNC(=O)c2ccco2)c1C -9.66%, COc1ccc2c(c1)CN1CN(CCc3ccccc3)S(=O)(=O)CC21 (stereo not given) 5.4%, O=C(COC(=O)CN1C(=O)C2CCCCC2C1=O)Nc1ccc(F)c(F)c1F (stereo not given) -13.3%, Cc1ccc(S(=O)(=O)N(C)CC(=O)N2CCc3ccccc32)cc1 -6.78%, COC(=O)C1=C(C)N(Cc2ccc(C(F)(F)F)cc2)C(=NCc2ccc(C(F)(F)F)cc2)NC1c1cccc(Cl)c1 (stereo not given) -4.35%, C=CCN=C1NC(c2cccc(C(F)(F)F)c2)C(C(=O)OC)=C(C)N1C (stereo not given) -11.9%, O=C1C=C(c2ccccc2)CCC1 -5.31%, COc1cc(F)ccc1-c1cc(C(=O)NCC2CCCCC2)[nH]n1 -20%, CCCCn1c(N)c(N(CC)C(=O)c2ccc(N(C)S(=O)(=O)c3ccc(C)cc3)cc2)c(=O)[nH]c1=O -16.6%, COc1ccc(CCOC2OC(CO)C(OC(=O)/C=C/c3ccc(O)c(OC)c3)C(O[C@H]3O[C@@H](C)[C@H](O)[C@@H](O)[C@H]3O)C2O)cc1O (stereo not given in full) -2.46%, Cc1cc(OCCCC(=O)NCCN2C(=O)S/C(=C\c3cccnc3)C2=O)ccc1Cl -14.1%, Cc1ccc(C(=O)N(Cc2ccccn2)CC2CCCO2)cc1 (stereo not given) -16.2%, N=c1n(CCc2ccccc2)c2ccccc2n1Cc1ccccc1F 2.8%, CC(=O)Nc1ccc(NC(=O)COC(=O)C2CCC(C(C)(C)C)CC2)cc1 (stereo not given) -24.4%, Cc1noc(C)c1S(=O)(=O)N(C)C[C@H]1OCCCC[C@@H](C)Oc2ccc(NC(=O)CCCN(C)C)cc2C(=O)N([C@H](C)CO)C[C@@H]1C -6.35%, O=C(NCc1nnc(SCC(=O)N2CCCCCC2)o1)c1ccc(F)cc1 -14.4%, Cc1c(C(C)c2ccccc2O)[nH]c2ccccc12 (stereo not given) -18.6%, O=C(COC(=O)c1cnccn1)Nc1cccc2ccccc12 -4.93%, O=C(NC(=S)N1CCN(Cc2ccccc2)CC1)c1ccccc1 -12.4%, CCC(CO)Nc1cccc2c1S(=O)(=O)N(Cc1cn(Cc3ccccc3C(F)(F)F)nn1)Cc1ccccc1O2 (stereo not given) -19.2%, COc1cc(Cl)c(C)cc1NC(=O)COC(=O)c1cc(SC)ccc1Cl -3.4%, CCCc1nc(SCC(=O)N2CCCC2)c2c(=O)n(C)c(=O)n(C)c2n1 2.56%, Cc1ccccc1CN1CCCCC(NC(=O)c2cccc(C#N)c2)C1=O (stereo not given) -18.3%, CC(OC(=O)CN1C(=O)C2CCCCC2C1=O)C(=O)Nc1ncc(Cl)cc1Cl (stereo not given) 1.55%, O=C(CCS(=O)(=O)c1ccccc1)Nc1ccc(Cl)c(Cl)c1 -2.79%, CCCCCCCCN1C(=O)[C@@H](CC(=O)NCCCC)C[C@@]2(C(=O)OC)C1=C[C@H](C(C)(C)C)O[C@@H]2C -9.63%, C[C@@H]1ON(C)[C@H]2C[C@H]3c4[nH]c5cccc(-c6ccc7c(c6)OCO7)c5c4CCN3C[C@@H]12 -21%, NS(=O)(=O)c1ccc(CCNC(=O)CN2C(=O)c3ccccc3S2(=O)=O)cc1 1.66%, COc1ccc(C2=CN(Cc3ccccc3)C(c3ccc(OC)cc3)CC2=O)cc1 (stereo not given) 12.8%, C=CCN1[C@@H](Cc2ccccc2)COc2cccc(N3CCSCC3)c2S1(=O)=O 10.1%, COCc1[nH]nc2c1C(c1ccccc1)N(c1ccccc1)C2=O (stereo not given) 13.8%, Nc1[nH]c(/C=C2/CCCCC2n2[nH]c(=O)n(-c3ccccc3)c2=O)c(Cc2ccccc2)[n+]1Cc1ccccc1 (stereo not given) 12.9%, COC[C@@H]1CCCN1c1ccc2c(c1)O[C@H](C)CCN(C1CC1)S2(=O)=O 14.3%, CC1(C)Cc2c(sc3nc(SCC(=O)NCc4ccccc4)n(-c4ccccc4)c(=O)c23)CS1 -9.11%, Cc1ccc2nc(-c3ccccc3)c(CC3CCCCC3)n2c1 -25.6%, O=C(OC12CCCN(C1)/C(=C/c1ccccc1)C2)c1ccco1 (stereo not given) 9.76%, CS(=O)(=O)N1CCN=C1SCc1ccc(F)cc1 -10.1%, COC(=O)c1ccc(CN2C(=O)[C@]3(OCCC=C[C@H]3C)c3c(Br)cccc32)cc1 4.53%, CCCOc1ccc(F)cc1-c1cc(C(=O)Nc2ccc(F)cc2)[nH]n1 0.04%, COC(=O)[C@]12C[C@H](CC(=O)NCc3cccc(C(F)(F)F)c3)C(=O)N(Cc3ccc4c(c3)OCO4)C1=C[C@H](COCc1ccccc1)O[C@@H]2C 4.24%, CCC(C)CN1C(=O)CN(S(C)(=O)=O)CC1(C)C(=O)Nc1ccc2c(c1)OCCO2 (stereo not given) -21.3%, Cc1ccc(-n2c(SCC(=O)Nc3cccc4ccccc34)nnc2-c2ccco2)cc1 -19.3%, COc1ccccc1CNC(=O)C1CCN(S(=O)(=O)c2ccc3c(c2)OCCO3)CC1 -1.43%, O=C(CSc1nnc(-c2ccccn2)n1-c1ccccc1)Nc1ccc2cn[nH]c2c1 -5.6%, Cc1nnc(SCC(=O)N2c3ccccc3C(C)(c3ccc(Cl)cc3)CC2(C)C)s1 (stereo not given) -11.4%, CC1CCC(N2CC(=O)N(Cc3ccc4c(c3)OCO4)C(c3ccc(F)cc3)C2=O)CC1 (stereo not given) 3.66%, COc1ccc(S(=O)(=O)NCC(=O)NCc2cc(=O)n(C)c(=O)n2C)cc1F -9.55%, O=C(CSc1nc2ccccc2n1Cc1ccccc1)NNC(=S)Nc1ccccc1 4.68%, C=CCn1c(SCC(N)=O)nnc1-c1ccccc1OC -9.59%, CC1(C)CC(N2CCN(C(c3ccccc3)c3ccccc3)CC2)=CC(=[N+]2CCCCC2)C1 24.5%, O=C1CC[C@@H](COc2ccc3[nH]cc(-c4ccccc4)c3c2-c2ccccc2)N1 4.07%, N#CCC[C@H]1CC[C@]2(CCCN(Cc3ccc(Cl)cc3)C2)O1 7.54%, O=C(CN1CCN(c2ccc(O)cc2)CC1)NC1CCCc2ccccc21 (stereo not given) 0.42%, COc1ccc(/C=C/C(=O)NC(=S)N2CCCC(C(N)=O)C2)cc1 (stereo not given) -8.4%, Cc1sc2ncn(CC(=O)NCCCC(=O)NCc3ccc(F)cc3)c(=O)c2c1C -10.8%, C=CCOc1ccc(C(=O)Nc2ccccc2C(=O)N2CCCC2)cc1 -24.2%, N#C/C(=C/c1ccc(Cl)cc1)NC(=O)c1ccccc1 -29%, CC(C)(C)c1ccc(CSc2nnc(-c3cccs3)o2)cc1 -21.4%, C/C=C/c1ccc(OCC(O)CN2CCCCCCC2)c(OC)c1 (stereo not given) 11.7%, COC(=O)[C@]12C[C@H](CC(=O)N3CCN(C(=O)C4CC4)CC3)C(=O)N(CCC3=CCCCC3)C1=C[C@H](C(C)C)O[C@@H]2C1CC1 -0.28%, CC(C)N1CCCCC(NC(=O)c2ccc3ccccc3c2)C1=O (stereo not given) -10%, O=C(NCc1ccccc1)[C@H]1CCCN1C(=O)[C@H]1CCCN1C(=O)N1CCOCC1 3.99%, Cc1noc(C)c1NC(=O)Nc1ccc2c(c1)C(=O)N([C@H](C)CO)C[C@H](C)[C@H](CN(C)Cc1ccncc1)OCCCC[C@@H](C)O2 5.48%, CCOC(=O)CNc1nc(Cl)nc(Nc2ccc(OC)cc2OC)n1 -23.9%, COc1cccc(CC(=O)N2CCN(C(=O)C(=O)c3cccc(C(F)(F)F)c3)CC2)c1 7.57%, Cc1ccc(CSc2nnc(SCC(=O)NN=Cc3cc(Br)ccc3F)s2)cc1 15%, CC(C)Cc1nc(Nc2ccc(S(=O)(=O)N3CCCC3)cc2)c2nnn(Cc3ccccc3)c2n1 -14.5%, COc1ccc2c(c1)CCC/C2=N\OC(=O)c1ccccc1F 4.64%
